Sampled rows, rich in hits. Any-hit rate of the full collection: about 8.7%.
JMJD2A Tudor inh = blocks the human JMJD2A Tudor domain; O75164; AlphaScreen JMJD2A-Tudor / H3K4me3 peptide binding; Potency, µM (titrated, usually from 114 µM), for inactives: at the highest dose activity change, negative = inhibition, actives largely listed as inhibitors; 4.4% of 390,000 active; AID 504339; note: % is set by controls: 0 for no effect and ±100 for the full control effect; nearly all actives have a fitted effect of over 50% in size
Target sequence (O75164 whole entry, looked up, the tested form may be a part): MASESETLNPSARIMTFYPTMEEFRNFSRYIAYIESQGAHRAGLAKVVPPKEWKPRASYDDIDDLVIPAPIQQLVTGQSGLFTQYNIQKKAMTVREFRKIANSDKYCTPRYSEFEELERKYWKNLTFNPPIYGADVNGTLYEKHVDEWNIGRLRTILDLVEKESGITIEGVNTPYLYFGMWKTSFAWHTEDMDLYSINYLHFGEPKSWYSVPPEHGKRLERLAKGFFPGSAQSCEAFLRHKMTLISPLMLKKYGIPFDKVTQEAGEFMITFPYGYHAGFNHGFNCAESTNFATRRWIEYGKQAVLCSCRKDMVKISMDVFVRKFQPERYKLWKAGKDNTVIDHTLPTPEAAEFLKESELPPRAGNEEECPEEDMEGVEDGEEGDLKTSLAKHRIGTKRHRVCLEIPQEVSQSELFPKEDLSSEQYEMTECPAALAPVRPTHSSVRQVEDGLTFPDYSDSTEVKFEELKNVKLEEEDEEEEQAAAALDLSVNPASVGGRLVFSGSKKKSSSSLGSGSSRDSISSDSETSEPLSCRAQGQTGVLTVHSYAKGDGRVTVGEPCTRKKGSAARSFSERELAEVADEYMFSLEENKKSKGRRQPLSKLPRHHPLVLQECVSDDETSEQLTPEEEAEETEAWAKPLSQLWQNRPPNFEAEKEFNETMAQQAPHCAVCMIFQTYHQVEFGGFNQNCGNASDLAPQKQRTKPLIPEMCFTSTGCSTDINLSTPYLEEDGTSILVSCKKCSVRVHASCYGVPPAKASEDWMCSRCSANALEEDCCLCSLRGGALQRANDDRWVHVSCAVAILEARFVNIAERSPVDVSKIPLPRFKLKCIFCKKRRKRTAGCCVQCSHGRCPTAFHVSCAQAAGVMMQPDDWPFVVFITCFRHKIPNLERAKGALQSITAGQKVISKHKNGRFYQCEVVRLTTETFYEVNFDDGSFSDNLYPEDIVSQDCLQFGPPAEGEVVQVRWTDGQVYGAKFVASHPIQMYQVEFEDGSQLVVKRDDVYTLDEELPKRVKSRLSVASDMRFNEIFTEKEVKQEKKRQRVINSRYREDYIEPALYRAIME
BAZ2B inh = blocks human BAZ2B. Q9UIF8. Potency, µM (titrated, usually from 114 µM), for the others: at the top dose activity change, negative = inhibition, usual class: inhibitors. AlphaScreen BAZ2B-H3K14Ac peptide displacement. 4.4% of 360,000 active; note: % is set by controls: 0 for no effect and ±100 for the full control effect; nearly all actives have a fitted effect of over 60% in size
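BAZ2B (50 nM) with biotin-H3(5-23)K14Ac peptide (50 nM) in PBS pH 7.4, 0.01% Tween-20, preformed 30 min, then compound 30 min at room temperature; top concentration 110uM. AlphaScreen streptavidin donor/nickel chelate acceptor beads (10 ug/mL final), 20 min dark, signal read.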
G9a inh = inhibitors of human histone lysine methyltransferase G9a | Q96KQ7 | G9a H3K9 monomethylation, AlphaScreen, 2 h | Potency, µM (titrated, usually from 102 µM), for the others: top-dose activity, negative = inhibition, actives largely listed as inhibitors | 8.8% of 350,000 active | AID 504332; note: % is set by controls: 0 for no effect and ±100 for the full control effect; nearly all actives have a fitted effect of over 75% in size
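Signal arises when biotinylated H3K9 peptide, once monomethylated, bridges streptavidin donor and antibody-captured acceptor beads. Enzyme at 20 nM was preincubated 15 min with test compounds; peptide 500 nM and SAM 20 uM then reacted for 2 h.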
Sfp inh = inhibitors of Bacillus subtilis Sfp phosphopantetheinyl transferase | Q9F4F7 | Biochemical Sfp PPTase activity, qHTS | Potency, µM, for inactives: largest response in the series, negative = inhibition, hits mostly inhibitors | 3.5% of 310,000 active | AID 1490;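 note: the enzyme is Sfp with the accession as filed and its product quenches rhodamine fluorescence; 0% = enzyme reaction without inhibitor and -100% = no enzyme wells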
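Step 1, compound plus 15 nM Sfp-PPTase, 15 min, room temperature. Step 2, add rhodamine-CoA (5 uM) and BHQ-2-YbbR (12.5 uM). Step 3, read 525/598 nm fluorescence at 0 and 30 min.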
HP1b binding inh = blocks HP1-beta chromodomain binding to methylated histone tails; P83916; AlphaScreen HP1-beta / biotin-H3K9me3 peptide binding; Potency, µM (highest dose often 114 µM), for the others: at the highest dose activity change, negative = inhibition, most hits filed as inhibitors; 0.56% of 390,000 active; note: nearly all actives have a fitted effect of over 70% in size
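HP1-beta protein (50 nM final) preincubated 30 min at room temperature with biotinylated H3(1-18)K9me3 peptide (50 nM) in PBS pH 7.4, 0.01% Tween-20, then compound added for 30 min. AlphaScreen streptavidin donor/nickel chelate acceptor beads (10 ug/mL final), 30 min dark, luminescence read.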
ALOX12 inh = blocks human arachidonate 12S-lipoxygenase; P18054; purified 12hLO, xylenol orange hydroperoxide absorbance; Potency, µM (top dose mostly 108 µM), for the others: at the highest dose activity change, negative = inhibition, most hits filed as inhibitors; 1.1% of 580,000 active; AID 1671190; note: % is set by controls: 0 for no effect and ±100 for the full control effect
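Purified human 12hLO at 150 nM in 25 mM Hepes, 0.01% Triton X-100, pH 7.0, preincubated 15 min at room temperature with compound. Reaction started with 40 uM arachidonic acid, 30 min at room temperature. Hydroperoxide measured by Fe-xylenol orange, 573/405 nm absorbance ratio.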
Starred values were filed as active, the others as inactive; ? = inconclusive; . = no result given; ! = not active in a repeat; [ ] = another dose, or the depositor's remark. Calls come from the whole dose curve; as a rule, active = well fitted curve in the direction sought with a large enough effect; inconclusive = small, poorly fitted or top-dose-only effect, or another doubt; inactive = no such curve, though single readings can be large; an effect the other way counts as inactive or inconclusive. Potency is the fitted concentration of half-maximal effect.

SMILES	JMJD2A Tudor inh	BAZ2B inh	G9a inh	Sfp inh	HP1b binding inh	ALOX12 inh
COc1cc(=O)[nH]c(SCC(=O)Nc2nc3c(s2)CCCC3)n1	31.6µM*	1.7%	8.7%[59 µM]	17.1%	-5.2%	-26.2%
CCOc1ccccc1NC1=C(Cl)C(=O)N(c2ccc(OC)cc2)C1=O	?	?	?	-22.3%	-5.0%	-0.6%
O=C(Nc1ccc(-c2n[nH]c(=S)o2)cc1)c1ccccc1Br	-4.1%	-0.8%	8.91µM*	-6.8%	21.6%	?
C=CCNC(=O)NC(=O)CN1CCCCC1	.	.	.	.	.	7.5%
N#Cc1c(-c2ccccc2)cc(-c2ccccc2)[nH]c1=O	-4.0%	5.6%	37.4%	3.5%	43.4%	0.0%
C[C@@H](NCC1CCCC1)c1onc(-c2ccc(Cl)cc2)c1C(=O)O	.	.	.	.	.	9.1%[176 µM]
C=CCNC(=O)CN1CCN(Cc2ccc(F)c3cccnc23)CC1	.	.	.	.	.	41.3%
CCOC(=O)c1c(NC(=S)Nc2ccc(OCC)cc2)sc2c1CCN(C)C2	-16.5%	?	50.1µM*	15.8µM*	-10.1%	?
O=C(Nc1ccc(OC(F)(F)F)cc1)c1ccccc1-n1cnnn1	-14.9%	.	.	.	29.8%	0.1%
Cc1nc(NC(=O)CSc2nccn2C)sc1C(=O)N(C)C	-21.3%	-15.0%	28.9%	-2.5%	7.9%	17.8µM*
Cc1c(-c2ccccc2F)[nH]c2ccc(CNC(=O)CN3CC(=O)NC3=O)cc12	.	.	.	.	.	32.3%
CCc1ccc2oc(C(=O)Nc3nc(C)c(C(=O)OCC(C)C)s3)cc(=O)c2c1	.	.	.	.	.	-1.5%
Cc1cccc(NS(=O)(=O)c2ccc(Br)s2)n1	-11.3%	-8.1%	?	11.0%	25.1%	?
O=C(CCl)N1CCN(S(=O)(=O)c2ccc3ccccc3c2)CC1	-27.1%	-17.6%	-16.9%	14.2%	40.5%	?
COc1ccc(C(=O)NCCS(=O)(=O)NCc2ccc3c(c2)OCO3)cc1	-10.3%	11.1%	8.3%[0.501 µM]	.	9.2%	8.1%
CCN1CCSc2ccc(C(=O)Nc3ccc(NC(C)=O)cc3)cc21	-23.7%	-10.0%	50.1µM*	-7.7%	16.2%	-9.5%
CCCCCCn1ccc(=N)cc1	14.0%	8.2%	-3.1%	-0.9%	27.4%	21.8%
O=C(Nc1cc(C(F)(F)F)ccc1N1CCOCC1)c1cccc(S(=O)(=O)N2CCOCC2)c1	.	.	.	.	.	-28.7%
O=C(CCl)Nc1ccc(N=Nc2ccccc2)cc1	?	39.8µM*	?	?	1.0%	?
COc1ccc(CC(=O)N2C[C@@H](C(=O)O)[C@H](c3ccccc3)C2)c(OC)c1	.	.	.	.	.	38.1%
S=c1[nH]nc(-c2ccncc2)n1/N=C/c1cn(-c2ccccc2)nc1-c1ccccc1	-18.3%	21.1%	?	14.4%	64.6%	0.0%
O=C(O)c1cc(S(=O)(=O)Nc2ccccc2Cc2ccccc2)ccc1Cl	-14.5%	-1.4%	-15.8%	30.2%	16.9%	-6.3%
Cc1ccc(C)n1-c1cccc(S(=O)(=O)N2CCOCC2)c1	-14.1%	-30.1%	19.8%[59 µM]	15.6%	26.0%	?
Cc1cc(C(=O)N2CCc3c([nH]c4ccccc34)C2c2cccc(Cl)c2)nn1C (centres undefined)	?	?	39.8µM*	10.2%	1.6%	-17.5%
Cc1ccc(C(=O)N/C(=C\c2ccco2)C(=O)NCCCn2ccnc2)cc1C	17.8µM*	7.94µM*	-39.9%[59 µM]	4.2%	25.1%	11.0%
SMILES	JMJD2A Tudor inh	BAZ2B inh	G9a inh	Sfp inh	HP1b binding inh	ALOX12 inh
CC(C)Nc1nc(NC(C)C)nc(C(N)=O)n1	-34.3%	50.1µM*	2.5%[12.7 µM]	8.0%	0.6%	?
Cn1c(N)c(C(=O)COC(=O)Cc2ccsc2)c(=O)n(C)c1=O	-8.2%	31.9%	44.7µM*	-5.5%	22.7%	246.3%[57.4 µM]
CC(=O)N1CCN(c2ccc(NC(=O)c3ccc(Cl)cc3)cc2)CC1	-14.3%	-6.6%	16.8%[59 µM]	23.1%	48.7%	-24.8%
C=CCc1cccc2cc(C(=O)N3CCN(C(=O)c4ccco4)CC3)c(=O)oc12	-2.8%	6.4%	44.7µM*	0.8%	28.1%	-26.9%
C[C@H](NC(=O)OC(C)(C)C)c1nnc(SCc2c(F)cccc2Cl)o1	-3.7%	89.1µM*	1.5%[59 µM]	.	45.1%	-17.9%
CCCn1c(NCc2ccco2)nc2ccccc21	-13.3%	-8.7%	16.4%[59 µM]	5.0%	11.6%	22.7%
Cc1ccc(-n2ncc3c(NCc4cccnc4)ncnc32)c(C)c1	-13.5%	-34.3%	-6.4%	-3.0%	5.8%	-0.6%
CC(C)(C)C(=O)/C=c1/[nH]c(=O)/c(=C/c2cccc3ccccc23)s1	.	.	.	.	.	-8.5%
COc1ccc(C(=S)N2CCN(c3cccc(Cl)c3)CC2)c(OC)c1	?	?	10µM*	17.8µM*	?	?
Cc1cccc(NC(=S)NCc2ccco2)n1	5.6%	-1.6%	2µM*	-28.4%	27.0%	?
COc1nc2cc(C)c(C)cc2nc1C(=O)Nc1ccc(C)cc1	.	.	.	.	.	7.8%
O=C(Nn1cnc2ccccc2c1=O)C1CCCC1	.	.	.	.	.	-30.2%
Cc1ccc(S(=O)(=O)NC(=O)c2ccc(Br)o2)cc1	-20.0%	1.4%	35.5µM*!	6.9%	35.0%	?
CCc1ccc2[nH]c(=O)c(CN(Cc3ccc(OC)cc3)Cc3nnnn3CCOC)cc2c1	-30.1%	-36.6%	?	12.6µM*	15.5%	-22.9%
COc1ccccc1OCC(=O)Nc1cc(C(F)(F)F)ccc1-n1cncn1	-2.8%	0.1%	44.7µM*	.	44.4%	-9.2%
O=C(/C=C/c1ccccc1)NC(=S)NNC(=O)c1ccccc1	.	.	.	.	.	6.31µM*
N#Cc1nc(C2CC2)oc1N1CCN(Cc2cccc(Cl)c2)CC1	.	.	.	.	.	-24.9%
CCOC(=O)c1ccc(N2C(=O)c3n[nH]c(-c4ccco4)c3C2c2ccc(F)cc2)cc1 (centres undefined)	?	.	11.2µM*	.	-13.7%	?
CC(Sc1nc(-c2ccccc2)c(-c2ccccc2)o1)C(=O)NC1CC1 (centres undefined)	.	.	.	.	.	-44.9%
COC1C(=O)N(C2CCN(C(=O)c3cnccn3)CC2)C12CCOCC2 (centres undefined)	.	.	.	.	.	27.5%
CC/C(=N\NC(=O)c1ccc(N(C)C)cc1)c1ccccc1	?	-8.9%	28.2µM*	-29.2%	-2.1%	2.8%
CCCC(=O)NC(c1ccc(C(C)C)cc1)c1ccc2cccnc2c1O (centres undefined)	-20.5%	-23.0%	75.6%	8.4%	52.8%	3.1%
CC(C)c1noc(C2CCCN(Cc3cn(C(C)C)c4ccccc34)CCC(=O)NCC2)n1 (centres undefined)	.	.	.	.	.	14.8%
Cn1c(SCC(=O)c2ccccc2)nnc1-c1ccc(O)cc1	-10.0%	-4.0%	-5.0%[12.7 µM]	79.4µM*	19.2%	-23.0%
CCN(CC)S(=O)(=O)c1ccc(N=Nc2c(C)[nH]n(C(N)=S)c2=O)cc1	?	4.8%	?	79.4µM*	-23.0%	-10.2%

Screening data (PubChem)
